Assay results as given in PubChem BioAssay (NCATS).
Results filed as inconclusive are left out. Activity calls are given as the source filed them. Unless noted, the call rests on the fitted dose curve; in most records, active means well fitted curve in the direction sought with a large enough effect; inconclusive means small, poorly fitted or top-dose-only effect, or another doubt; inactive means no such curve, though single readings can be large; an effect the other way counts as inactive or inconclusive.

What was measured:
[1] = qHTS assay for small molecule antagonists of peroxisome proliferator-activated receptor delta signaling (AID 588535); settings: HEK293T PPARd-UAS-bla, beta-lactamase FRET ratio, 18 h; 460 nm channel;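 further: cells co-treated with a PPAR-delta agonist as stimulator during compound exposure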
Method in brief: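 Antagonist-mode qHTS using GeneBLAzer PPAR-delta-UAS-bla HEK293T cells; compound exposure 18 hrs at 37 C over a titration. Ratiometric CCF4 fluorescence at 460/530 nm; concentration-response points fitted to the Hill equation.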

[2] = molecular target: Peroxisome proliferator-activated receptor gamma (Homo sapiens) (UniProt P37231); assay: qHTS assay for small molecule agonists of peroxisome proliferator-activated receptor gamma signaling (AID 588536; active means well fitted curve in the direction sought with a large enough effect in the signal ratio, with a control signal flat, not every such curve was filed as active; the % refers to the signal ratio;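 further: 0% = DMSO basal wells and 100% = rosiglitazone at 2 µM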); settings: HEK293 PPARg-UAS-bla, beta-lactamase ratio, 16 h, percent of rosiglitazone response, DMSO as zero; series mostly up to 76.7 µM
Method in brief: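 Using GeneBLAzer HEK293 cells, response was quantified by CCF4 fluorescence and normalized between basal DMSO (0%) and rosiglitazone 2 uM (100%); curves yielded half-maximal stimulation concentration and efficacy.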

[3] = molecular target: Peroxisome proliferator-activated receptor gamma (Homo sapiens) (UniProt P37231); assay: qHTS assay for small molecule antagonists of peroxisome proliferator-activated receptor gamma signaling (AID 588537; active means well fitted inhibition curve with a large enough effect in the signal ratio, with a control signal flat, not every such curve was filed as active; the % refers to the signal ratio; further: potency means the concentration at half of the fitted maximal effect); settings: HEK293 PPARg-UAS-bla, beta-lactamase ratio, antagonist mode; series mostly up to 76.8 µM
Method in brief: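 Cell-based beta-lactamase assay; GW9662 served as the antagonist control. Stimulation used rosiglitazone, final 50 nM, 16 h, 37 C.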

[4] = qHTS assay for small molecule agonists of retinoid X receptor alpha signaling (AID 588544; calls by dose curve;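 on activation: 0% = DMSO basal wells and 100% = reference agonist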); settings: HEK293T RXRa-UAS-bla, beta-lactamase reporter, 18 h; 530 nm emission
[5] = molecular target: Retinoic acid receptor RXR-alpha (Homo sapiens) (UniProt P19793); assay: as above; settings: HEK293T RXRa-UAS-bla, beta-lactamase reporter, 18 h; series mostly up to 76.7 µM
[6] = molecular target: Thyroid hormone receptor beta (Homo sapiens) (UniProt P10828); assay: qHTS assay for small molecule agonists of thyroid hormone receptor beta signaling (AID 588545; calls by dose curve;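 further: 0% = DMSO only and 100% = 10 nM T3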); settings: TR-UAS-bla GripTite HEK 293, beta-lactamase ratio, agonist mode, 18 h; series mostly up to 76.7 µM
Method in brief: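 Stimulation of a TR-driven beta-lactamase reporter was quantified in GripTite HEK 293 cells. Compound series ran for 18 hrs; curves were normalized to T3 and DMSO controls and fitted to yield EC50.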

[7] = qHTS assay for small molecule antagonists of retinoid X receptor alpha signaling (AID 588546; active means well fitted inhibition curve with a large enough effect in the signal ratio, with a control signal flat, not every such curve was filed as active; the % refers to the signal ratio;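 further: cells stimulated with 9-cis-retinoic acid as agonist; on the % scale 0 is the no-effect control and ±100 the full control effect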); settings: HEK293T RXRa-UAS-bla, beta-lactamase ratio, antagonist mode; measured here: W530 green channel, cytotoxicity proxy
Method in brief: (§1)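 Beta-lactamase reporter inhibition, read as CCF4 fluorescence ratio (ex 405, em 460/530 nm) after 2 h at RT. HEK293T UAS-bla cells, 2500/well, were stimulated with 9-cis-RA at 500 or 100 nM final alongside test compound for 18 h at 37 C.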

[8] = molecular target: Retinoic acid receptor RXR-alpha (Homo sapiens) (UniProt P19793); assay: as above; settings: HEK293T RXRa-UAS-bla, beta-lactamase ratio, antagonist mode
Method in brief: as §1

[9] = molecular target: Thyroid hormone receptor beta (Homo sapiens) (UniProt P10828); assay: qHTS assay for small molecule antagonists of thyroid hormone receptor beta signaling (AID 588547; active means well fitted inhibition curve with a large enough effect in the signal ratio, with a control signal flat, not every such curve was filed as active; the % refers to the signal ratio;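 further: cells stimulated with 0.4 nM T3 agonist during compound exposure; on the % scale 0 is the no-effect control and ±100 the full control effect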); settings: TR-UAS-bla HEK293, beta-lactamase ratio, antagonist mode, 18 h
Method in brief: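 Inhibition of T3-driven (0.4nM final) beta-lactamase reporter activity was measured over 0.59 nM to 92 uM compound after 18 h at 37 C. The cells were GripTite HEK293 TR-UAS-bla in charcoal/dextran-stripped serum, with CCF4 ratio read-out and IC50 from Hill fits.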

[10] = qHTS assay for small molecule activators of the nuclear factor-kappa B (NF-kB) signaling pathway (AID 651749; active means well fitted activation curve with a large enough effect in the signal ratio; the % refers to the signal ratio; further: % of control where 0% means no effect); settings: NF-kB-bla ME-180 cells, beta-lactamase FRET ratio, 16 h; activation: stronger effect = higher value
Method in brief: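 FRET-based beta-lactamase detection in ME-180 cells reports NF-kB response-element-driven transcription following overnight (16 hr) compound treatment.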

[11] = qHTS assay for environmental chemicals that activate the Aryl hydrocarbon Receptor (AhR) signaling pathway (AID 651777); settings: 1A2-DRE human hepatoma cells, luciferase, 24 h; activation: stronger effect = higher value; further: % of control where 0% means no effect; nearly all actives have a fitted effect of over 15% in size
Method in brief: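 Stable CYP1A2 promoter/DRE-luciferase human hepatoma line treated 24 hr; One-Glo luminescence, 30 min RT.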

[12] = molecular target: Peroxisome proliferator-activated receptor alpha (Homo sapiens) (UniProt Q07869); assay: qHTS assay for small molecule agonists of the peroxisome proliferator-activated receptor alpha (PPARalpha) signaling pathway (AID 651778); settings: PathHunter PPARalpha complementation, chemiluminescence, 6 h; max response: stronger effect = higher value; further: % of control where 0% means no effect
Method in brief: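 Chemiluminescence from complemented enzyme reported PPARalpha activation in cells after 6 hr of compound treatment at 37 C. The detection reagent was incubated for 60 min at room temperature, and compounds were scored as agonists.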

[13] = qHTS assay for small molecule agonists of the antioxidant response element (ARE) signaling pathway measured by Nrf2-dependant transcriptional activity (AID 720636; active means well fitted curve in the direction sought with a large enough effect in the repeat runs; an effect the other way counts as inactive or inconclusive;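 further: HepG2 cells with an ARE-driven luciferase reporter; % of control where 0% means no effect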); settings: ARE-luc HepG2, Nrf2 luciferase reporter, 16 h; series mostly up to 92.4 µM
Method in brief: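 Reporter gene assay, HepG2 ARE-luc: 16 hr compound, 37 C, 5% CO2; read-out luciferase luminescence.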

[14] = qHTS assay for small molecule agonists of the antioxidant response element (ARE) signaling pathway measured by Nrf2-dependant transcriptional activity - cell viability counter screen (AID 720653; active means well fitted curve in the direction sought with a large enough effect in the repeat runs; an effect the other way counts as inactive or inconclusive; further: on the % scale 0 is the no-effect control and ±100 the full control effect); settings: ARE-bla HepG2 viability, CellTiter-Glo ATP luminescence, 16 h; max response: stronger effect = lower value
Method in brief: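 Cytotoxicity counter screen: intracellular ATP quantified by CellTiter-Glo luminescence in the same ARE-bla HepG2 plates, after 16 h compound exposure and a 2 h beta-lactamase substrate step.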

[15] = qHTS assay for cell viability of HEK293 cells (AID 743288); settings: ATP luminescence (CellTiter-Glo), 18 h; max response: stronger effect = lower value; further: on the % scale 0 is the no-effect control and ±100 the full control effect; nearly all actives have a fitted effect of over 50% in size
Method in brief: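 Steps: plate 2,000 parental HEK293 cells per well; incubate ≥5 h, 37 C; add compounds in DMSO; incubate 18 h, 37 C; add CellTiter-Glo; wait 30 min at room temperature; read luminescence.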

[16] = qHTS assay for cell viability of the p53RE-bla HCT-116 cell line (AID 743292); settings: p53RE-bla HCT-116 viability, ATP luminescence, 16 h; series mostly up to 95 µM; further: on the % scale 0 is the no-effect control and ±100 the full control effect; nearly all actives have a fitted effect of over 55% in size
Method in brief: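 Readout: CellTiter-Glo luminescence after 30 min RT. Treatment: compounds in DMSO, 16 h, 37 C. Cells: CellSensor p53RE-bla HCT-116, 4,000/well, preincubated 5 h.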

[17] = molecular target: Nuclear receptor subfamily 1 group I member 2 (Rattus norvegicus) (UniProt Q9R1A7); assay: qHTS assay for small molecule activators of the rat pregnane X receptor (rPXR) signaling pathway (AID 651751; call rule not given here; further: 0% is about no effect); settings: rPXR reporter cells, luciferase (One-Glo), 24 h
[18] = qHTS assay for small molecule activators of the human pregnane X receptor (PXR) signaling pathway (AID 720659; call rule not given here; further: 0% is about no effect); settings: DPX-2 HepG2 CYP3A4-luciferase, 24 h; series mostly up to 92.3 µM
[19] = molecular target: Glucocorticoid receptor (Homo sapiens) (UniProt P04150); assay: qHTS assay for small molecule agonists of glucocorticoid receptor signaling (AID 588532; active means well fitted curve in the direction sought with a large enough effect in the signal ratio, with a control signal flat; the % refers to the signal ratio;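 further: 100% = dexamethasone at 0.1 µM and 0% = DMSO only wells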); settings: HeLa MMTV-bla, beta-lactamase ratio, agonist, 18 h; stronger effect = higher value; percent of dexamethasone control, DMSO zero
Method in brief: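 Agonist-mode qHTS: GRE-driven beta-lactamase in HeLa cells exposed 18 h to titrated compounds (up to 92 uM), then CCF4 ratio read after 2 h at RT; Hill-fitted EC50, efficacy relative to 0.1 uM dexamethasone.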

[20] = qHTS assay for small molecule activators of the p53 signaling pathway (AID 651743; active means well fitted activation curve with a large enough effect in the signal ratio, not every such curve was filed as active; the % refers to the signal ratio; further: % of control where 0% means no effect); settings: HCT-116 p53RE-bla, beta-lactamase FRET ratio, 16 h; activation: stronger effect = higher value
Method in brief: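 A beta-lactamase reporter under p53 response element control, stably carried by HCT-116 cells, reported pathway activation. Test compounds were applied for 16 hours at 37 C, and fluorescence was measured 2 hours after adding the B/G FRET substrate.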

Thyroid hormone receptor beta (Homo sapiens), sequence (P10828 whole entry, looked up): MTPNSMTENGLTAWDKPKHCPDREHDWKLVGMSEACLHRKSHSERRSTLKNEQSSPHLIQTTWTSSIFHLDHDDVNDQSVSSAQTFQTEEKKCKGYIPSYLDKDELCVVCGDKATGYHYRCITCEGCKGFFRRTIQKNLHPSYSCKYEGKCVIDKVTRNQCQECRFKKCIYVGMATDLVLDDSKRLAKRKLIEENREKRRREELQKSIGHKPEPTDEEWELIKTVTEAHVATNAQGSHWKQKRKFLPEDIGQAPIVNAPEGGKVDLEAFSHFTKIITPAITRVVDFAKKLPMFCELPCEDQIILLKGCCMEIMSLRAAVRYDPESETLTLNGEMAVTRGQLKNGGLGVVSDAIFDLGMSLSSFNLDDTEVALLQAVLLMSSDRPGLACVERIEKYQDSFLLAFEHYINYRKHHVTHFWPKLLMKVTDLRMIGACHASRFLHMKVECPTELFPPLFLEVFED
Peroxisome proliferator-activated receptor gamma (Homo sapiens), sequence (P37231 whole entry, looked up): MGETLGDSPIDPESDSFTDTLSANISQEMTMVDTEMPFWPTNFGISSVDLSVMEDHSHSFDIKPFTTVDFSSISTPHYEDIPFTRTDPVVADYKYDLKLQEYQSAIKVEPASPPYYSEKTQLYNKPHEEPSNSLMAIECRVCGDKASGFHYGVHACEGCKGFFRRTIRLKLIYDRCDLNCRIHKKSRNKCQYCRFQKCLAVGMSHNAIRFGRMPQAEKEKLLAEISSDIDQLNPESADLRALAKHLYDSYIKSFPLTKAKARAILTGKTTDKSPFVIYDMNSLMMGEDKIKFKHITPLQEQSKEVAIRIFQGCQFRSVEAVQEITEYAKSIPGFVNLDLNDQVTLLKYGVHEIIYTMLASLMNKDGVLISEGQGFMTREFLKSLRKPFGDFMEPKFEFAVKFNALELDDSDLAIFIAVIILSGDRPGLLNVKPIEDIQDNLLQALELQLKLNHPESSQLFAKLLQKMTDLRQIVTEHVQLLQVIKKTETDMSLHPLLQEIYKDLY
Retinoic acid receptor RXR-alpha (Homo sapiens), sequence (P19793 whole entry, looked up): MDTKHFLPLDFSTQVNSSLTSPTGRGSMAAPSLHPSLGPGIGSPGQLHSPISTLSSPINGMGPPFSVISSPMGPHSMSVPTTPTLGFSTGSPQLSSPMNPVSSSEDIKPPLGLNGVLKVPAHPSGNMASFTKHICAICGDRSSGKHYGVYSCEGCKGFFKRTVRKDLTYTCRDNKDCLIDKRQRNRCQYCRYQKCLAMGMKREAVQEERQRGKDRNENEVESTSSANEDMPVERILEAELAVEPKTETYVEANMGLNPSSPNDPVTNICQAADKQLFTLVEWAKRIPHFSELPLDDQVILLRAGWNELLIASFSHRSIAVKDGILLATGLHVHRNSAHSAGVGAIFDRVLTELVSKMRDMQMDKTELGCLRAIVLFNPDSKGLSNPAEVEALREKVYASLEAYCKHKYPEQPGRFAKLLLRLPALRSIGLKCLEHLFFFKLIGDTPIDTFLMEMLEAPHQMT
Nuclear receptor subfamily 1 group I member 2 (Rattus norvegicus), sequence (Q9R1A7 whole entry, looked up): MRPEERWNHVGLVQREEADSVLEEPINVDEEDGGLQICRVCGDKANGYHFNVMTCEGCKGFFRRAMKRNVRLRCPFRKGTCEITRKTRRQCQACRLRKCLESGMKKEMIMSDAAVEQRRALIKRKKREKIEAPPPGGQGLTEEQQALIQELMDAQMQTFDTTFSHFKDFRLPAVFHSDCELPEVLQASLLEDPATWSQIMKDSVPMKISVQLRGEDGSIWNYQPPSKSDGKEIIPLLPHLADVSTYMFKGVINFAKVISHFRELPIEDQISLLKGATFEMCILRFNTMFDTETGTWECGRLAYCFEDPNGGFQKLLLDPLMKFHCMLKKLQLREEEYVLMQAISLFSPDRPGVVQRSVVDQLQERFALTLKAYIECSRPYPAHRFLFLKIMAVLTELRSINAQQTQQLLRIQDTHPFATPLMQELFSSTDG
Peroxisome proliferator-activated receptor alpha (Homo sapiens), sequence (Q07869 whole entry, looked up): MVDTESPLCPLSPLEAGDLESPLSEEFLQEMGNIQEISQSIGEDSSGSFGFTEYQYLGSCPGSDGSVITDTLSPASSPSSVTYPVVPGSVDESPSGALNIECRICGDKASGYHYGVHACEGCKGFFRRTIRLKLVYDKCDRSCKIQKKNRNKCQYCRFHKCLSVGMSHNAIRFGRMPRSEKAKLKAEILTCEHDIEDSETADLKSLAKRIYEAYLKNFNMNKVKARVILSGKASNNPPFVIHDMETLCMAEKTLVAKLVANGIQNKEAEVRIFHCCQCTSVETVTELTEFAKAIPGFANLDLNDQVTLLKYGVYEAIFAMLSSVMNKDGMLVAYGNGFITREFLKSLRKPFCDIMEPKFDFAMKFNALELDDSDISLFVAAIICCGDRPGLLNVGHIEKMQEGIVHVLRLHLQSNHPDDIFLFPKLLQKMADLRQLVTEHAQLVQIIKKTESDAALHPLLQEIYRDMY
Glucocorticoid receptor (Homo sapiens), sequence (P04150 whole entry, looked up): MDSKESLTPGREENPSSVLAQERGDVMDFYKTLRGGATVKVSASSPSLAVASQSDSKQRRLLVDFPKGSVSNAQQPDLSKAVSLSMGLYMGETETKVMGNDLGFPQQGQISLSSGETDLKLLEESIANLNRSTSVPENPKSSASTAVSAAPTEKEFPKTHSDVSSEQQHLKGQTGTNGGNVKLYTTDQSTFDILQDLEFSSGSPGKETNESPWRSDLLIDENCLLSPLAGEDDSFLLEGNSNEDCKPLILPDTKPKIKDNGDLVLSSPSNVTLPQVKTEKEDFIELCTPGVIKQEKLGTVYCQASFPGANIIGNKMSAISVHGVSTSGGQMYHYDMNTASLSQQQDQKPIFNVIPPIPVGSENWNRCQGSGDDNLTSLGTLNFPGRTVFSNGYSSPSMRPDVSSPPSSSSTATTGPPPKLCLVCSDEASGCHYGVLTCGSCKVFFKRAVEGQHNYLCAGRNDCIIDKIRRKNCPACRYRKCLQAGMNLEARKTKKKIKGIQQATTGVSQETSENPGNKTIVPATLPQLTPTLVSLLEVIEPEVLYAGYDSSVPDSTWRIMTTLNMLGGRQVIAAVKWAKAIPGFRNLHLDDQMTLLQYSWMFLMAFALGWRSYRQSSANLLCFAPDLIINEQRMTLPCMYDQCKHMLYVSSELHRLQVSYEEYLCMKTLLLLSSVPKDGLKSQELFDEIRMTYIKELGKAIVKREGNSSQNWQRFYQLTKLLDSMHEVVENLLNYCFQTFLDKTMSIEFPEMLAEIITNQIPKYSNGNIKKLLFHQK

C[Si](C)(Cl)[Si](C)(C)Cl
-0.475%: max response [4]
-22.7%: max response [1]
-27.8%: max response [7]
inactive: outcome [2] | Potency [3] | Potency [5] | Potency [6] | max response [8] -15.7% | activity change % (negative = inhibition) [9] 6.15% | activation [10] -1.24% | activation [11] -0.723% | max response [12] 1.76% | Potency [13] | max response [14] -9.32% | max response [15] -5.72% | Potency [16] | max response [17] -0.179% | outcome [18]

O=C(O)C1(C(=O)Nc2ccc(Cl)cc2Cl)CC1
inactive: Potency [6] | max response [8] 9.68% | activation [10] -1.09% | max response [12] 0.116% | max response [14] -1.63% | max response [15] -9.45% | Potency [16] | outcome [18]
active: Potency [3] 44.7 µM
8.82%: max response [7]

CCCCCCCCCCCC[N+](C)(C)[O-]
-19.7%: max response [1]
inactive: activation [19] 6.56% | outcome [2] | Potency [3] | Potency [6] | activity change % (negative = inhibition) [9] -1.65% | activation [20] 1.24% | activation [10] 2.53% | activation [11] 9.07% | max response [12] 0.14% | max response [14] -6.24% | max response [15] -22.6% | Potency [16]

C[Si]1(C)O[Si](C)(C)O[Si](C)(C)O1
-6.48%: max response [7]
-11.7%: max response [1]
inactive: outcome [2] | Potency [3] | Potency [5] | Potency [6] | max response [8] 2.26% | activity change % (negative = inhibition) [9] 5.16% | activation [20] -3.38% | activation [10] -0.149% | activation [11] 1% | max response [12] 0.478% | Potency [13] | max response [14] -2.26% | max response [15] -1.41% | Potency [16] | max response [17] -5.54% | outcome [18]
-4.52%: max response [4]

O=C(O)c1cc2ccccc2cc1O
18.1%: max response [4]
inactive: activation [19] 2.47% | Potency [3] | Potency [5] | Potency [6] | max response [8] -6.59% | activity change % (negative = inhibition) [9] -1.94% | activation [10] 0.405% | max response [12] 7.01% | max response [14] -1.53% | max response [15] -12.6% | Potency [16] | max response [17] 0.928%
2.59%: max response [7]

O=C=NCCCCCCN=C=O
inactive: outcome [2] | Potency [3] | Potency [5] | Potency [6] | max response [8] -6.2% | activation [10] 0.731% | activation [11] -0.825% | max response [12] -1.66% | Potency [13] | max response [14] -0.323% | max response [15] -9.94% | Potency [16] | max response [17] -0.542% | outcome [18]
-10.7%: max response [4]
-6.96%: max response [7]
15.2%: max response [1]
